# DT40 TDP1 no CPT – qHTS for Inhibitors of human tyrosyl-DNA phosphodiesterase 1 (TDP1): qHTS in cells in absence of CPT | DT40 Tdp1-/- hTDP1 cells, no CPT, ATP luminescence, 48 h | Potency, µM (doses to about 46.2 µM), inactives show top-dose activity change, negative = growth inhibition, usual class: inhibitors | actives 15% (n = 420,000) | AID 686978, 2013; also: potency is read from the fitted curve at half-maximal effect; % is scaled to controls: 0 for no effect and ±100 for the full control effect; nearly all actives have a fitted effect of over 55% in size
#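 Chicken DT40 Tdp1-/- cells complemented with human TDP1, screened without camptothecin (DMSO vehicle only), 400 cells/well. Compounds pin-transferred, cells incubated at 37 °C for at least 48 hr. Growth read as ATP-dependent luminescence (CellTiter-Glo, 30 min at RT).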
# IL-1B inflam inh – blocks inflammasome-driven IL-1 beta release; THP-1 LPS/ATP IL-1B secretion, AlphaLISA, 16 h; stronger effect = lower value; activity change, % at 57.5 µM; actives 4.7% (n = 360,000); AID 743279; in the data active = activity change below about -50%; inconclusive = mostly about -30% to -49%; also: % is scaled to controls: 0 for no effect and ±100 for the full control effect
#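 Secreted IL-1B measured by AlphaLISA bead assay after 16 h compound exposure of THP-1 cells; compounds (final up to 57.5 uM) added 1 h before LPS (250 ng/mL) and ATP (1.25 mM) stimulation; lower signal means less secretion.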
# SW480 rereplic – DNA re-replication induction in SW480 cells. SW480 DNA re-replication, Hoechst DNA content imaging, 48 h. Potency, µM (doses to about 46.1 µM), without a hit: at the top dose re-replication activation, hits mostly activators. actives 1.8% (n = 340,000); also: potency is read from the fitted curve at half-maximal effect; % of control where 0% means no effect; nearly all actives have a fitted effect of over 55% in size
#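 250 cells/well; 23 nL cpd via pin tool; 48 hr, 37 C, 5% CO2; Hoechst 40 min; imager read of total nuclear intensity, ex 405/em 500-530 nm.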
# BCR signal inh – blocks chronic active B-cell receptor signaling. ABC-DLBCL IkBa-CBG/CBR reporter, luminescence ratio, 4 h. Potency, µM (titrated, usually from 46.1 µM), inactives show top-dose activity change, negative = inhibition, hits mostly inhibitors. actives 0.05% (n = 340,000). AID 493014; active = well fitted inhibition curve with a large enough effect in the signal ratio, with a control signal flat, not every such curve was filed as active; inconclusive = small, poorly fitted or top-dose-only effect, or effect the other way, or a change in a side signal; the % refers to the signal ratio;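 also: potency is read from the fitted curve at half-maximal effect; plate controls were basal doxycycline-induced cells for no effect and cells given 10 µM MG132 for full effect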
#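 Compounds up to 46 uM were incubated four hours with TMD8 cells whose green CBG68 luciferase is fused to IkappaBalpha; red CBR luminescence normalised the signal, and concentration-effect curves were fitted to fusion, red and ratio data.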
# MCF10A rerep – DNA re-replication induction in MCF 10a cells; MCF 10A DNA re-replication, Hoechst nuclear intensity, 48 h; Potency, µM (top dose mostly 46.1 µM), for the others: at the highest dose activity, positive = re-replication, usual class: activators; actives 2.9% (n = 350,000); AID 624296; also: potency is read from the fitted curve at half-maximal effect; % of control where 0% means no effect; nearly all actives have a fitted effect of over 50% in size
# TDP1 cell CPT – growth inhibition of DT40 Tdp1-/-;hTDP1 cells with camptothecin (screen for TDP1 inhibitors). chicken DT40 Tdp1-/-;hTDP1 cells + 20 nM CPT, ATP luminescence, 48 h. Potency, µM (titrated, usually from 46.2 µM), without a hit: at the highest dose activity change, negative = growth inhibition, hits mostly inhibitors. actives 12% (n = 420,000); also: potency is read from the fitted curve at half-maximal effect; % is scaled to controls: 0 for no effect and ±100 for the full control effect; nearly all actives have a fitted effect of over 55% in size
#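 Chicken DT40 Tdp1-/- cells stably complemented with human TDP1 were seeded at 400 cells/well in medium containing 20 nM camptothecin, exposed to pin-transferred compounds, and grown at 37 °C for at least 48 hr. Viability was read as ATP luminescence.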
# Numbers without * were called inactive; i = inactive; ? = inconclusive; · = not tested or not shown; [ ] = dose if it differs, or a comment. Compounds with a hit are over-represented: about 19% of the library has one in this group of screens. Unless noted, calls follow the shape of the dose curve; as a rule, active = well fitted curve in the direction sought with a large enough effect; inconclusive = small, poorly fitted or top-dose-only effect, or another doubt; inactive = no such curve, though single readings can be large; an effect the other way counts as inactive or inconclusive.
SMILES,DT40 TDP1 no CPT,IL-1B inflam inh,SW480 rereplic,BCR signal inh,MCF10A rerep,TDP1 cell CPT
CN(c1ccc(F)cc1)S(=O)(=O)N1CCCC(C(=O)NCCc2ccccc2)C1 (centres undefined),?,·,·,·,·,21µM*
COc1ccc(C2=NS(=O)(=O)N(C)C(C(=O)NCc3ccco3)=C2)cc1OC,-27%,-15,-1%,?,1%,?
O=C(c1ccc2c(c1)N(Cc1ccc(Cl)cc1)C(=O)c1ccccc1S2=O)N1CCC(Cc2ccccc2)CC1 (centres undefined),9.2µM*,·,·,·,·,12µM*
CCN(CC)c1ccc(/C=N/NC(=O)c2nnn(-c3nonc3N)c2CN(C)C2CCCCC2)cc1,?,-13,·,·,·,4%
COc1ccc(S(=O)(=O)Nc2noc3ccccc23)cc1,-11%,0,-12%,3%,1%,-5%
O=S(=O)(NCCSc1ccccc1)c1ccc(F)cc1,18µM*,0,1%,-1%,2%,?
O=C(OC(C(=O)N1CCOCC1)c1ccccc1)c1c2c(nc3ccccc13)CCCC2 (centres undefined),14µM*,·,·,·,·,?
CN1CCN(c2ccccc2NC(=O)c2cc3ccccc3o2)CC1,?,?,7%,-13%,8%,?
COc1cc(/C=C/C(=O)OCC(=O)N2CCC(Cc3ccccc3)CC2)ccc1O,15µM*,-70*,-7%,?,27%,?
Cc1ccc(-c2nnn(C(C)C(=O)N3c4ccccc4CCc4ccccc43)n2)cc1 (centres undefined),29µM*,-1,2%,8%,3%,?
O=C(NCC(=O)N1CC=C(c2ccccc2)CC1)c1ccccc1Br,21µM*,i,-26%,-5%,8.2µM*,?
Cn1c(C(=O)N2CCC(C(=O)NCc3ccccc3)CC2)cc2sccc21,1%,-10,-14%,0%,2%,-4%
C/C(=N\NC(=O)c1[nH]c2c([N+](=O)[O-])cc(C)cc2c1-c1ccccc1)c1cccnc1,15µM*,-21,0%,-10%,-2%,26µM*
CCC1CCCCN1C(=O)CCn1c(=O)oc2ccccc21 (centres undefined),-2%,-2,?,·,3%,10%
Cc1cc(-c2nnc3n2CCCCC3)c(C)n1-c1ccccc1,16µM*,?,-2%,?,27%,?
CCOc1ccc(C2C(=O)N(C3CCCCCC3)CC(=O)N2CCc2ccc(OC)c(OC)c2)cc1OC (centres undefined),?,·,·,2%,·,?
O=C1C=C(c2ccc3ncccc3c2)C[C@@H](c2ccc(Cl)cc2)C1,?,-15,8%,?,23µM*,23µM*
O=C1C(=Cc2ccco2)CCCC1=Cc1ccco1,?,-25,?,·,?,23µM*
CC(OC(=O)CN1C(=O)NC2(CCCC2)C1=O)C(=O)c1ccccc1 (centres undefined),6%,16,-7%,1%,1%,8%
COc1ccc(CCNC(=O)C(=O)NCC(c2cccs2)S(=O)(=O)c2ccccc2)cc1 (centres undefined),?,·,·,-1%,·,?
CN(C(=O)c1ccc(-c2ccccc2)cc1)C1CCCCC1,?,?,-41%,·,0%,?
CCCS(=O)(=O)NC(=O)C1(C)CCN(C(=O)c2cc(C)nn2C(C)(C)C)C1 (centres undefined),-3%,26,·,·,·,-11%
COc1ccc(C(=O)NCC(=O)OCCOc2ccc(Cl)cc2)cc1OC,-13%,-56*,2%,?,4%,0%
O=C(CN1CCN(c2ccc(O)cc2)CC1)Nc1cc(S(=O)(=O)N2CCCCC2)ccc1Cl,10µM*,-16,-1%,-11%,6%,10µM*
O=C(COc1ccccc1F)OCc1cc(=O)n2nc(-c3cccs3)sc2n1,-2%,·,·,·,·,-12%
SMILES,DT40 TDP1 no CPT,IL-1B inflam inh,SW480 rereplic,BCR signal inh,MCF10A rerep,TDP1 cell CPT
Cc1ccc(-n2nc3ccc(N)cc3n2)cc1C,?,11,16µM*,4%,16µM*,-6%
CC(C1CC1)N(Cc1ccccc1)C(=S)Nc1cccc(C(F)(F)F)c1 (centres undefined),?,-4,-5%,?,2%,?
CCC(=O)N1CCc2cc(S(=O)(=O)CCC(=O)N3CCN(c4cccc(Cl)c4)CC3)ccc21,9.2µM*,·,·,·,·,21µM*
Cc1ccc2nsnc2c1NC(=O)c1ccc([N+](=O)[O-])o1,23µM*,-92*,2%,?,21µM*,?
O=C(NCCN1CCCC1)c1ccc2c(c1)N(Cc1cccc(Cl)c1)C(=O)c1ccccc1S2(=O)=O,5%,-8,-13%,2%,-20%,?
CN(Cc1nc(-c2ccc(Cl)cc2)no1)C(=O)c1ccc2c(c1)OCO2,-22%,-12,-8%,-24%,1%,-18%
O=C(CSC1=NNC(c2ccccn2)S1)Nc1ccccc1 (centres undefined),1.8µM*,184,16µM*,-19%,?,2.1µM*
CC(=O)Nc1ccc(-c2csc(NC(C)c3ccccc3)n2)cc1 (centres undefined),-18%,21,-4%,-25%,-2%,-5%
COc1ccc(CSCC(=O)N/N=C/c2ccc(OCC(=O)N3CCCCC3)cc2)cc1,-11%,-6,?,3%,21µM*,-22%
Cc1cc(C)n(CC(=O)Nc2ccc(F)c(F)c2)c(=O)c1C#N,1%,·,·,·,·,0%
CCN(CCCNC(=O)CN1N=C(c2ccc(OC)cc2)CCC1=O)c1cccc(C)c1,18µM*,·,·,-29%,·,?
Cc1ccc(S(=O)(=O)N2CCN(C(=O)Cn3c(=O)cnc4ccccc43)CC2)cc1,-17%,-10,1%,3%,3%,?
